Screening results as filed in PubChem.
Hits are enriched below; roughly 6.1% of the tested compounds scored in any of these assays.
HepG2 viability: kills HepG2 cells in TGF-b inhibitor counter-screen | HepG2 CAGA-GFP viability, ATP luminescence, 18 h | Potency, µM (highest dose often 46.1 µM), actives largely listed as cytotoxic | actives 0.76% (n = 410,000) | AID 588856
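HepG2 CAGA-GFP cells (1000/well, DMEM with 1% FBS) received compound, then TGF-beta at 500 pg/mL final, and were incubated 18 hours at 37 degrees C. Viability was read by CellTiter-Glo luminescence. Media-only wells were set as complete cell-killing and DMSO as no toxicity.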
Gal4-VP16 FLuc: Gal4-VP16 reporter inhibition counter-screen; Drosophila S2 Gal4-VP16 UAS-luciferase, luminescence, 20 h; Potency, µM (doses to about 53.6 µM), hits mostly inhibitors; actives 3.5% (n = 310,000);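 further: Gal4-VP16 expression switched on by copper sulfate through the metallothionein promoter; nearly all actives have a fitted effect of over 50% in size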
RORgamma inh: ROR gamma (mouse) transcription inhibition. Drosophila S2 Gal4-RORgamma UAS-luciferase reporter, 20 h. Potency, µM (doses to about 53.6 µM), hits mostly inhibitors. actives 5.4% (n = 310,000); further: nearly all actives have a fitted effect of over 60% in size
Target sequence (P51450 whole entry, looked up, the tested form may be a part): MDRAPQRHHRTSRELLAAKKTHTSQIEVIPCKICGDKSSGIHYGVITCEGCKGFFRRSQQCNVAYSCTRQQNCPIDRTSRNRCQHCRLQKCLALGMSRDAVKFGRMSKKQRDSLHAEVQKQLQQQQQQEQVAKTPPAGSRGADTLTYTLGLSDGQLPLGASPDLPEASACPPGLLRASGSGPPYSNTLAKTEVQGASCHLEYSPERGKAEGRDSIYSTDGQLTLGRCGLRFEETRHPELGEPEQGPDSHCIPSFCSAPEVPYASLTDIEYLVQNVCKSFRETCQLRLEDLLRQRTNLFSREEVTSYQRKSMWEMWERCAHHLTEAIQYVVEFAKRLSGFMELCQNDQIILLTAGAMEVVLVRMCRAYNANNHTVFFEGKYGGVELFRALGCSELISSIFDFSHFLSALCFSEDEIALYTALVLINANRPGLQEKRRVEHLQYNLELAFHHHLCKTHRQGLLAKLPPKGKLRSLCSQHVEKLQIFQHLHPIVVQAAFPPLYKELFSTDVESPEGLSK
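Using a luciferase readout, inhibitors were identified by reduced reporter activity in Drosophila cells coexpressing a copper-inducible Gal4–ROR gamma fusion and UAS-driven Photinus luciferase, incubated 20 hr after 700 uM copper sulfate.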
TGFb inhibitor: blocks TGF-b signaling; HepG2 CAGA-GFP TGF-b/SMAD3 reporter, GFP fluorescence, 18 h; TGF-beta stimulated, 500 pg/mL final; Potency, µM (highest dose often 46.1 µM), hits mostly inhibitors; actives 1.2% (n = 410,000); AID 588855; further: nearly all actives have a fitted effect of over 65% in size
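GFP signal (ex488/em500-530) from TGF-beta-stimulated HEPG2 CAGA-GFP cells, 500 pg/mL final, 18 h at 37 degrees C in DMEM plus 1% FBS, normalized to unstimulated and DMSO-stimulated controls.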
ATXN viability: cell viability loss in ATXN counter-screen; S2 cells (HEK-293 line with an ATXN2-luciferase reporter) viability, CellTiter-Fluor protease fluorescence, 24 h; Potency, µM (series often up to 56.7 µM), hits mostly cytotoxic; actives 0.49% (n = 400,000); further: nearly all actives have a fitted effect of over 40% in size
ATXN2 expr inh: reduces ATXN2 reporter expression in HEK-293 cells; HEK-293 ATXN2-luciferase reporter, luminescence, 24 h; Potency, µM (top dose mostly 57 µM), usual class: inhibitors; actives 0.72% (n = 360,000); further: nearly all actives have a fitted effect of over 55% in size
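ATXN2-luciferase reporter cells (luciferase flanked by upstream and downstream ATXN2 gene portions) were treated 24 h at 37 °C with compounds at up to 57 uM. SteadyGlo luminescence gave expression; GF-AFC fluorescence gave viability.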
A number is an active result; - = inactive; ? = inconclusive; . = no result given; ! = not confirmed by another sample; [ ] = remark or other dose. The call rests on the fitted dose curve; in most records, active means well fitted curve in the direction sought with a large enough effect; inconclusive means small, poorly fitted or top-dose-only effect, or another doubt; inactive means no such curve, though single readings can be large; an effect the other way counts as inactive or inconclusive.

SMILES	HepG2 viability	Gal4-VP16 FLuc	RORgamma inh	TGFb inhibitor	ATXN viability	ATXN2 expr inh
COc1ccc(CCN(Cc2ccccn2)C(=S)Nc2cccc(SC)c2)cc1OC	-	-[10 µM]	10µM	?	-	-
O=C(NCC1CCC2(CCN(Cc3cc4ccccc4o3)CC2)O1)c1ccccc1 (configuration not stated)	.	.	.	.	-	.
CCCN(CCC)CC(O)Cn1cc(/C=C/C(=O)c2ccc(Br)cc2)c2ccccc21 (configuration not stated)	-	.	.	-	.	-
CN(C)c1cccc(C(=O)Nc2ccc(-c3nc4ccccc4s3)cc2)c1	-	.	.	-	?	-
COc1ccccc1Nc1nc(N)nc(CSC(=S)N2CCC(C)CC2)n1	-	5.01µM	0.126µM	-	-	-
C[C@]12CC[C@@H]3c4ccc(O)cc4CC[C@H]3[C@H]1CC[C@H]2O	.	.	.	.	.	-
CCCCC(=O)O[C@@]1(C(=O)CO)C(C)CC2C3CCC4=CC(=O)C=C[C@@]4(C)[C@]3(F)C(O)C[C@]21C (some centres not stated)	.	-	-	.	.	.
Brc1ccccc1/C=N/Nc1ccccn1	-	-	?	-	-	-
Cc1cc(-c2n[nH]c(=S)n2Cc2ccccc2)cs1	-	?	5.6µM	-	-	-
CC(C)(C)NCC(O)COc1ccccc1OCC1CCCO1 (configuration not stated)	.	.	.	.	-	-
CN(C1=C(N2CCCCC2)C(=O)c2ccccc2C1=O)c1ccccc1	-	-	-	17.8µM	?	-
COc1ccc(C(=O)/C=C/C(=O)N(CC(=O)NC2CCCCC2)Cc2cccs2)c(O)c1	-	5.01µM	7.94µM	?	26.7µM	?
COC(=O)c1cc(NC(=O)CCc2c(C)nc3c(c(C)nn3C(C)(C)C)c2C)cc(C(=O)OC)c1	-	.	.	-	-	-
Oc1ccc(C[C@@H](CN2CCCC2CN2C(=S)NC[C@@H]2Cc2ccccc2)N2C[C@H](Cc3ccccc3)N(CC3CCCCCC3)C2=S)cc1 (some centres not stated)	.	.	.	.	-	-
CN(C)S(=O)(=O)Oc1ccc(C(=O)Nc2cccc(Cl)c2)cc1	-	13µM	?	-	-	-
COc1ccc(C(=O)c2[nH]c(N)c(C(=O)NCCc3c[nH]c4ccccc34)c2-c2ccc(Br)cc2)cc1	.	.	.	.	-	-
O=C(Cc1cccc2ccccc12)N/N=C/C=C/c1cccc([N+](=O)[O-])c1	-	?	13µM	-	?	-
C=C(C)CNC(=S)N/N=C/C1=CCC2CC1C2(C)C (configuration not stated)	-	1.58µM	0.794µM	?	-	-
Fc1ccc(-c2c[nH]c(=S)n2Cc2ccccc2)cc1	-	1.4µM	0.63µM	-	-	-
Cc1ncoc1C(=O)N1CCOc2ccc(CN3CCN(c4ccccn4)CC3)cc2C1	.	.	.	.	-	.
CC(=O)Oc1ccccc1N(C(C)=O)S(=O)(=O)c1ccc2ccccc2c1	-	-	?	-	-	-
Cc1cc(C)cc(-n2ccn(Cc3ccccc3C)c(=O)c2=O)c1	-	.	.	?	.	.
COc1ccc(-c2csc3ncnc(Sc4nnnn4C)c23)cc1	-	.	.	18µM	?	20µM
CCC(CN)CC(C)CCNCC(O)CNCC(C)CC(CC)CN (configuration not stated)	.	.	.	.	-	.
CSc1ccccc1C(=O)Nc1ncc(C)s1	-	-	-	-	-	-
SMILES	HepG2 viability	Gal4-VP16 FLuc	RORgamma inh	TGFb inhibitor	ATXN viability	ATXN2 expr inh
Cc1c(Cl)cccc1NC(=S)NCC1COc2ccccc2O1 (configuration not stated)	-	?	6.3µM	?	-	-
CC(C)[C@@H](OCc1ccccc1)[C@H](C)/C=N\OC[C@@H](O)COCc1ccco1	.	-[10 µM]	-[10 µM]	.	.	.
O=C(NN=Cc1ccccc1O)c1cccc([N+](=O)[O-])c1	-	.	.	-	?	?
Cc1ccc2[nH]c3c(NCCN4CCOCC4)ncnc3c2c1	-	.	-[0.365 µM]	-	-	-
Cc1oc(-c2ccccc2F)nc1Cn1c(SCc2cccc(C(F)(F)F)c2)nc2ccncc21	-	.	.	?	?	-
COc1ccc(NC(=S)NC2CCCCC2)c(OC)c1	-	?	3.2µM	-	-	-
CCC1CN(CCC(=O)N2CCCN(C(=O)c3ccco3)CC2)Cc2cc(OC)ccc2O1 (configuration not stated)	.	.	.	.	-	.
CCC1=C(c2ccc(C)cc2)S(=O)(=O)N=C1N1CCC(C(=O)Nc2ccccc2F)CC1	-	.	.	-	-	-
Cc1ccc(/C=C/C(=O)N2CCN(S(=O)(=O)c3ccc(C)c(C)c3)CC2)o1	-	?	-	10µM	-	-
Cc1ccc(-c2nnc(Nc3ccc(O)cc3)c3ccccc23)cc1S(=O)(=O)N1CCCCC1	-	.	.	2µM	.	.
CC(=O)N1CCc2cc(S(=O)(=O)NC3CCCc4ccccc43)ccc21 (configuration not stated)	-	20µM	?	-	-	-
Cc1cc(C)cc(NC(=O)CCC(=O)N2CCSc3ccccc32)c1	-	-	-	11.2µM!	?	-
C/C(CC(=O)Nc1ccccn1)=N\NC(=O)c1ccccc1	.	-	-	.	.	.
Cc1nc(-c2cccc(F)c2)sc1CCNC(=O)Cc1ccc(F)cc1	-	.	.	-	-	-
COc1cc(NC(=S)Nc2ccccn2)cc(OC)c1	-	5.6µM	2.5µM	-	?	-
CC(/C=N/NC(=O)CSc1nc(C)cc(C)n1)=C\c1ccccc1	-	-	?	-	-	-
Cc1cccc(OCc2occc2C(=O)Nc2cccc(-n3cnnn3)c2)c1	-	-	-	-	-	-
CCCCC[C@H](O)/C=C/C1=C(C/C=C\CCCC(=O)O)C(=O)CC1	.	-	-	.	.	.
Clc1cccc(Cl)c1Cn1cnc(=NCc2ccco2)c2[nH]cnc21	-	?	18µM	-	-	-
Cc1c(Nc2cc(N3CCOCC3)c3nonc3c2[N+](=O)[O-])c(=O)n(-c2ccccc2)n1C	.	-	-	.	.	.
CCCCCCCCc1nc(=S)[nH][nH]1	-	?	10µM	-	-	-
O=C1Nc2cc(C(=O)NCCCN3CCCC3)ccc2S/C1=C/c1ccccc1F	-	-	-	?	?	.
Cc1cc(C)c(S(=O)(=O)Nc2ccc(-c3ccc(N4CCCCC4)nn3)cc2)cc1C	-	.	.	-	-	-
CCOc1ccc(/C=N/Nc2ccccn2)cc1	-	?	11µM	-	-	.
CC1(C)N=C(N)N=C(N)N1c1ccc(Cl)cc1	.	.	.	.	-	.
COc1ccccc1Cn1c(=S)[nH]c2ccc(Br)cc2c1=O	-	5.62µM	2µM	-	-	-
Cc1onc(-c2ccccc2Cl)c1C(=O)N/N=C(\N)COc1ccc(Cl)cc1	-	1µM	0.45µM	?	?	?
CCC1CN(CC(=O)NC(C)c2c(C)nn(C)c2C)Cc2cc(OC)ccc2O1 (configuration not stated)	.	.	.	.	-	.
